Results from PubChem BioAssay (NCATS).
Records with an inconclusive call do not appear. Activity calls are given as the source filed them. The call rests on the fitted dose curve; in most records, active means well fitted inhibition curve with a large enough effect in the signal ratio, with a control signal flat (not every such curve was filed as active); inconclusive means small, poorly fitted or top-dose-only effect, or effect the other way, or a change in a side signal; inactive means no such curve, though single readings can be large or run the other way; the % refers to the signal ratio.

Biological target: Peroxisome proliferator-activated receptor delta (Homo sapiens) (UniProt Q03181)
Assay: qHTS assay for small molecule antagonists of peroxisome proliferator-activated receptor delta signaling (AID 588535)
Conditions: HEK293T PPARd-UAS-bla, beta-lactamase FRET ratio, 18 h; series mostly up to 76.7 µM
Excerpt: NIH Chemical Genomics Center [NCGC] U.S. Environmental Protection Agency [EPA] National Institutes of Environmental Health Sciences [NIEHS] National Toxicology Program [NTP] NCGC Assay Overview The Peroxisome proliferator-activated receptors (PPARs) are lipid-activated transcription factors of the nuclear receptor superfamily with three distinct subtypes namely PPAR alpha, PPAR delta (also called PPAR beta) and PPAR gamma. All these subtypes heterodimerizes with Retinoid X receptor (RXR) and have different physiological functions. […] This role of PPAR delta implicates the potential use of its ligands in the treatment of metabolic disorders.
NCGC Assay Protocol Summary Using a beta-lactamase reporter-gene under control Peroxisome Proliferator-Activated Receptor delta (PPAR-delta) response element, a cell-based assay [GeneBLAzer (PPAR-delta-UAS-bla assay developed by Invitrogen] was used to measure PPAR-delta ligands signaling. GeneBLAzer PPAR-delta-UAS-bla HEK293T cells were used with assay medium containing 2% charcoal/dextran FBS. The assay was performed in clear bottom black Greiner 1536-well plates. Library compounds were measured for their ability to inhibit the reporter gene activity. Compounds were screened in a titration series in 1536-well format. The fluorescence intensity (405 nm excitation, 460/530 nm emission) was measured using an EnVision plate reader. […] Concentration-response titration points for each compound were fitted to the Hill equation yielding concentrations of half-maximal inhibition (IC50) and maximal response (efficacy) values. qHTS protocol for PPAR-delta beta-lactamase assay in antagonist mode [Step] [Parameter] [Value] [Description] 1. Reagent; 5 uL; 4000 cells/well 2. Incubation; 37 C for 5 hrs 3. Compounds; 23 nL; 0.59 nM to 92 uM 4. […] Incubation; 37 C for 18 hrs 7. Detection reagent; 1 uL of CCF4-dye 8. Incubation; RT for 2 hrs 9. Detection; Fluorescence; Envision plate reader

Chain of Peroxisome proliferator-activated receptor delta (Homo sapiens) (Q03181 whole entry, looked up): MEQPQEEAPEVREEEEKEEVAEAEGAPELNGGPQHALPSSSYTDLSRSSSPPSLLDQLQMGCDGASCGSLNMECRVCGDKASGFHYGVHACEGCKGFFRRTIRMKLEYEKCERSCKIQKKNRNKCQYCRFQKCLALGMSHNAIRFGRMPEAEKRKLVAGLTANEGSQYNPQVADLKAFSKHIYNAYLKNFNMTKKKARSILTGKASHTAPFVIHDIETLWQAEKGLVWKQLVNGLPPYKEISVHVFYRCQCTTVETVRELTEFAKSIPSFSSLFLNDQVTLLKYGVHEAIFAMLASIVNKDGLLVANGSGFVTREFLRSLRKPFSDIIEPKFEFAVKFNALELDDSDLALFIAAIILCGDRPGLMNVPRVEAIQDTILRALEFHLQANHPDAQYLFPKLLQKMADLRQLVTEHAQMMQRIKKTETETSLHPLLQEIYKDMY

Q: With `C[C@]12C[C@H](O)[C@H]3[C@@H](CCC4=CC(=O)CC[C@@]43C)[C@@H]1CC[C@@H]2C(=O)CO` as the compound, how does the outcome read?
A: The outcome was “inactive”.

Q: With `CC(O)CN(CCN(CC(C)O)CC(C)O)CC(C)O` (stereo not given) as the compound, how does the outcome read?
A: The outcome was “inactive”.

Q: `[Cl][In]([Cl])[Cl]` was tested. Which outcome did it give?
A: Its outcome is “inactive”.

Q: How did the outcome turn out when `O=C1NS(=O)(=O)c2ccccc21` was run?
A: The outcome was “inactive”.

Q: Which outcome does the source give for `CCCCOC(=O)c1ccc(O)cc1` here?
A: The outcome was “inactive”.

Q: `CC1(C)[C@@H]2CC[C@@]1(C)C(=O)C2` was tested. Which outcome did it give?
A: The outcome was “inactive”.

Q: Which outcome does the source give for `CCCCC(CC)COC(=O)c1ccccc1O` (stereo not given) here?
A: Its outcome is “inactive”.

Q: Which outcome does the source give for `CN(C)CCC=C1c2ccccc2CCc2ccccc21` here?
A: The outcome was “inactive”.

Q: How did the outcome turn out when `O=C1c2c(O)cccc2Cc2cccc(O)c21` was run?
A: The outcome was “inactive”.

Q: How did the outcome turn out when `NC(=O)N/N=C/c1ccc([N+](=O)[O-])o1` was run?
A: The outcome was “inactive”.

Q: Which outcome does the source give for `CC12CCC(CC1)C(C)(C)O2` here?
A: Its outcome is “inactive”.

Q: With `Oc1cccc(O)c1` as the compound, how does the outcome read?
A: The outcome was “inactive”.

Q: `NCCNCCNCCN` was tested. Which outcome did it give?
A: The outcome was “inactive”.

Q: `CC(O)COc1ccccc1` (stereo not given) was tested. Which outcome did it give?
A: Its outcome is “inactive”.

Q: With `CC1=C(/C=C/C(C)=C/C=C/C(C)=C/C(=O)O)C(C)(C)CCC1` as the compound, how does the outcome read?
A: The outcome was “inactive”.

Q: How did the outcome turn out when `CCOC(=O)c1ccc(O)cc1` was run?
A: The outcome was “inactive”.

Q: Which outcome does the source give for `CN(C)CCCN1c2ccccc2Sc2ccc(Cl)cc21` here?
A: Its outcome is “inactive”.

Q: With `COc1ccccc1O` as the compound, how does the outcome read?
A: The outcome was “inactive”.

Q: How did the outcome turn out when `O=C1O[C@H]([C@@H](O)CO)C(O)=C1O` was run?
A: The outcome was “inactive”.

Q: Which outcome does the source give for `CN(C)CCOC(C)(c1ccccc1)c1ccccn1` (stereo not given) here?
A: The outcome was “inactive”.
